Measurements as given in PubChem BioAssay (EPA / NIEHS).
Active and inactive are the calls of the source. The calls were made as follows: active = hit-call score of the fitted dose curve at least 0.9, where 1 is the maximum; inactive = score below 0.9.

Columns and labels:
[1] = ATG_GRE_CIS: Attagene CIS-FACTORIAL HepG2 Assay for human Glucocorticoid Response Elements (GRE) (AID 2282947); conditions: HepG2 GRE cis-reporter, Attagene multiplex mRNA; actives raise or lower the signal
How it was run: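 Fluorescence intensity of reporter-specific cDNA fragments, separated by capillary electrophoresis, provides the signal. Constructs carry cis-regulating promoters in transiently transfected HepG2 liver cells; 24 h incubation; fitting is bidirectional against DMSO.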

[2] = ATG_ISRE_CIS: Attagene CIS-FACTORIAL HepG2 Assay for human Interferon Regulatory Factor 1 (IRF1) binding to an Interferon-Stimulated Response Element (ISRE) (AID 2282948); conditions: HepG2 ISRE cis-reporter (Attagene), mRNA transcription readout; actives raise or lower the signal
How it was run: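 Read-out: fluorescent RT-PCR products resolved by capillary electrophoresis, reporting endogenous transcription factor activity via ISRE-driven reporter mRNA in transfected HepG2 cells dosed for 24 h; gain or loss fitted relative to DMSO.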

[3] = ATG_M_32_CIS: Attagene CIS-FACTORIAL HepG2 Assay for M32 Transcription Factor (Internal Marker) (AID 2282949); conditions: HepG2 Attagene cis-factorial M32 reporter, mRNA; actives raise or lower the signal;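 also: background control marker of the multiplexed CIS panel rather than a real target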
How it was run: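 HepG2 transfectants (cis-regulated reporter transcription units) dosed 24 h. Reporter mRNA by RT-PCR plus CE, analysed as gain or loss relative to DMSO.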

[4] = ATG_M_06_CIS: Attagene CIS-FACTORIAL HepG2 Assay for M06 Transcription Factor (Internal Marker) (AID 2282950); conditions: HepG2 Attagene CIS-FACTORIAL M06 internal marker reporter; actives raise or lower the signal
How it was run: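 HepG2 liver cells, 24 h exposure. Reporter transcripts from transfected cis-element constructs quantified by RT-PCR/capillary electrophoresis fluorescence. Bidirectional curve fit against DMSO.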

[5] = target: Hypoxia-inducible factor 1-alpha (Homo sapiens) (UniProt Q16665); test: ATG_HIF1a_CIS: Attagene CIS-FACTORIAL HepG2 Assay for human Hypoxia Inducible Factor 1 (HIF1A) (AID 2282951); conditions: HepG2 Attagene cis-factorial HIF1a reporter transcription; actives raise or lower the signal
How it was run: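 Activity is fitted in both directions relative to DMSO. Reporter transcripts are read by RT-PCR, fluorescent primer extension and capillary electrophoresis after 24 h chemical treatment. The cells are HepG2 carrying transiently transfected cis-element-driven reporter units responding to endogenous factors.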

[6] = target: Heat shock factor protein 1 (Homo sapiens) (UniProt Q00613); test: ATG_HSE_CIS: Attagene CIS-FACTORIAL HepG2 Assay for human Heat Shock Transcription Factor 1 (HSE) (AID 2282953); conditions: HepG2 HSE cis-reporter, Attagene RNA transcription; actives raise or lower the signal
How it was run: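 Endogenous transcription factor activity captured via cis-promoter reporter units transfected into HepG2; treatment lasted 24 h. Fluorescence intensity of reporter fragments analysed with bidirectional curve fitting, DMSO baseline.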

[7] = ATG_MRE_CIS: Attagene CIS-FACTORIAL HepG2 Assay for human Metal Responsive Element (MRE) (AID 2282954); conditions: HepG2 MRE cis-reporter transcription, Attagene multiplex; actives raise or lower the signal
How it was run: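 Measured here is mRNA induction from an MRE cis-element reporter in HepG2 after 24 h, quantified by fluorescence of labelled RT-PCR products on capillary electrophoresis; gain- and loss-of-signal fits use DMSO as baseline.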

[8] = ATG_PBREM_CIS: Attagene CIS-FACTORIAL HepG2 Assay for human Phenobarbital-responsive Enhancer Module (PBREM) (AID 2282955); conditions: HepG2 PBREM cis-reporter, Attagene multiplexed transcription; actives raise or lower the signal
How it was run: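 Endogenous transcription factor activity was read from reporter transcripts in transiently transfected human HepG2 liver cells after 24 h dosing. RT-PCR products were fluorescently labelled, HpaI-cut and sized by capillary electrophoresis; activity fitted bidirectionally against DMSO baseline.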

[9] = ATG_PXRE_CIS: Attagene CIS-FACTORIAL HepG2 Assay for human Pregnane X Receptor Element (PXRE) (AID 2282957); conditions: HepG2 Attagene CIS-FACTORIAL PXRE reporter, mRNA; actives raise or lower the signal
How it was run: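 Using HepG2 transfected with multiple reporter transcription units, endogenous factor-driven transcription was scored as reporter mRNA after 24 h exposure.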

[10] = ATG_RORE_CIS: Attagene CIS-FACTORIAL HepG2 Assay for human RAR-related Orphan Receptor Element (RORE) (AID 2282959); conditions: HepG2 Attagene cis-factorial RORE reporter, mRNA; actives raise or lower the signal
How it was run: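 RORE reporter transcripts reflecting endogenous factor activity were read after 24 h compound exposure of transfected HepG2 cells, using reverse transcription, PCR, fluorescent labelling and capillary electrophoresis sizing. Gain or loss fitted against DMSO.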

[11] = ATG_Sox_CIS: Attagene CIS-FACTORIAL HepG2 Assay for human SRY-box transcription factor (SOX) (AID 2282960); conditions: HepG2 Attagene cis-factorial SOX reporter, mRNA; actives raise or lower the signal
How it was run: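 Reporter transcripts, measured by RT-PCR and capillary electrophoresis of labelled fragments, report endogenous SOX transcription factor activity. Transiently transfected human HepG2 cells receive chemical for 24 h; changes in either direction are fitted relative to DMSO.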

[12] = target: Transcription factor Sp1 (Homo sapiens) (UniProt P08047); test: ATG_Sp1_CIS: Attagene CIS-FACTORIAL HepG2 Assay for human Specificity Protein 1 (Sp1) (AID 2282961); conditions: HepG2 Sp1 cis-reporter transcription, actives raise or lower the signal
How it was run: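 Read-out is reporter transcript level, measured by RT-PCR and fluorescent capillary electrophoresis after 24 h chemical treatment. System: transiently transfected HepG2 cells reporting endogenous transcription factor activity; gain or loss fitted against DMSO baseline.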

[13] = ATG_SREBP_CIS: Attagene CIS-FACTORIAL HepG2 Assay for human Sterol Regulatory Element Binding (SREBP) (AID 2282962); conditions: HepG2 Attagene cis-factorial SREBP reporter, mRNA; actives raise or lower the signal
How it was run: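 Readout: fluorescent reporter-transcript peaks resolved by capillary electrophoresis after RT-PCR. Cells were human HepG2 carrying transfected cis-promoter reporter constructs, dosed for 24 h. Gain or loss of signal was fitted against DMSO controls.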

[14] = target: Signal transducer and activator of transcription 3 (Homo sapiens) (UniProt P40763); test: ATG_STAT3_CIS: Attagene CIS-FACTORIAL HepG2 Assay for human Signal Transducer and Activator of Transcription 3 (STAT3) (AID 2282963); conditions: HepG2, Attagene cis-factorial STAT3 reporter transcription; actives raise or lower the signal
How it was run: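 Fluorescence intensity of 6-FAM-labelled reporter fragments, separated by capillary electrophoresis after RT-PCR, gave the signal. Cells were HepG2 transfected with cis-element reporter units and treated 24 h; fitting was bidirectional relative to DMSO.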

[15] = ATG_TA_CIS: Attagene CIS-FACTORIAL HepG2 Assay for human TA Basal Promoter (AID 2282964); conditions: HepG2 Attagene CIS-factorial TA basal promoter reporter; actives raise or lower the signal
How it was run: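 Fluorescence from labelled RT-PCR reporter fragments, separated by capillary electrophoresis, gives the signal. Cells: HepG2 transiently carrying multiple reporter units, 24 h chemical dosing. Gain or loss relative to DMSO.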

[16] = ATG_TCF_b_cat_CIS: Attagene CIS-FACTORIAL HepG2 Assay for human T-Cell-Factor with beta-catenin (TCF/b-cat) (AID 2282965); conditions: HepG2 TCF/beta-catenin cis-reporter transcription, actives raise or lower the signal
How it was run: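 Cells of the HepG2 line carry transiently transfected reporter units whose promoters respond to endogenous factors. Twenty-four hours post-dosing, reporter mRNA induction is measured by fluorescent RT-PCR and capillary electrophoresis, with DMSO as baseline.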

[17] = ATG_PPRE_CIS: Attagene CIS-FACTORIAL HepG2 Assay for human Peroxisome Proliferator-activated Response Element (PPRE) (AID 2282958); conditions: HepG2 PPRE cis-element reporter, Attagene transcription factor profiling; actives raise or lower the signal
How it was run: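 Endogenous PPRE-driven transcription is measured in HepG2 cells carrying transfected multi-reporter constructs. Reporter transcripts are quantified by RT-PCR, HpaI digestion and capillary electrophoresis 24 h after dosing. DMSO baseline, bidirectional fit.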

[18] = target: Hepatocyte nuclear factor 6 (Homo sapiens) (UniProt Q9UBC0); test: ATG_HNF6_CIS: Attagene CIS-FACTORIAL HepG2 Assay for human Hepatocyte Nuclear Factor 6 (HNF6) (AID 2282952); conditions: HepG2 Attagene cis-factorial HNF6 reporter transcription; actives raise or lower the signal
How it was run: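 Using cis-element reporters in HepG2 liver cells, the assay tracks endogenous factor-driven transcription 24 h post-dosing. Signal comes from 6-FAM-labelled, HpaI-digested RT-PCR fragments, with gain or loss scored against DMSO.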

[19] = target: Paired box protein Pax-6 (Homo sapiens) (UniProt P26367); test: ATG_Pax6_CIS: Attagene CIS-FACTORIAL HepG2 Assay for human Paired Box 6 (PAX6) (AID 2282956); conditions: HepG2 CIS-FACTORIAL PAX6 reporter transcription, RNA readout; actives raise or lower the signal
How it was run: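 Readout: reporter transcript fluorescence after RT-PCR and capillary electrophoresis. Cells: HepG2, transiently transfected with cis-regulated MRTUs. Exposure 24 h. Gain or loss of signal fitted bidirectionally relative to DMSO.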

Measured: AC50

Signal transducer and activator of transcription 3 (Homo sapiens), sequence (P40763 whole entry, looked up, the tested form may be a part): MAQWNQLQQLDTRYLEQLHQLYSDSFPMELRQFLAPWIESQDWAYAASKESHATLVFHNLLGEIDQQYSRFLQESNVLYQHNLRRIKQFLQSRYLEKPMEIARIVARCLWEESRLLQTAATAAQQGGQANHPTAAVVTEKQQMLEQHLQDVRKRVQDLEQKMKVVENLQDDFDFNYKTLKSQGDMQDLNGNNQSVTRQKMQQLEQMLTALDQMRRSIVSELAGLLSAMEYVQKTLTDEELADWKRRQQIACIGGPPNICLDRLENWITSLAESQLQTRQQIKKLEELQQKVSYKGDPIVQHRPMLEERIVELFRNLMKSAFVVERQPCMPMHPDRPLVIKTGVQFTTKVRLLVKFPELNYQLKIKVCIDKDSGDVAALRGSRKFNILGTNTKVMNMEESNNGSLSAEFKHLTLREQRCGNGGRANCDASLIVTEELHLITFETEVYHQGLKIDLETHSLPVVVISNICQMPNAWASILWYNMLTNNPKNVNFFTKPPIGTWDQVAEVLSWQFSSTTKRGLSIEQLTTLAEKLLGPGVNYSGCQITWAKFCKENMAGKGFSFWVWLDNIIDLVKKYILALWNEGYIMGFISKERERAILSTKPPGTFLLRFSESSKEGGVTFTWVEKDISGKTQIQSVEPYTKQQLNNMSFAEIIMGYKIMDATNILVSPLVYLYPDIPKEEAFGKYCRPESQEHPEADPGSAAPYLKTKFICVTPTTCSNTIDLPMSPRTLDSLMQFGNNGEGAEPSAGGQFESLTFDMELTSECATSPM
Paired box protein Pax-6 (Homo sapiens), sequence (P26367 whole entry, looked up): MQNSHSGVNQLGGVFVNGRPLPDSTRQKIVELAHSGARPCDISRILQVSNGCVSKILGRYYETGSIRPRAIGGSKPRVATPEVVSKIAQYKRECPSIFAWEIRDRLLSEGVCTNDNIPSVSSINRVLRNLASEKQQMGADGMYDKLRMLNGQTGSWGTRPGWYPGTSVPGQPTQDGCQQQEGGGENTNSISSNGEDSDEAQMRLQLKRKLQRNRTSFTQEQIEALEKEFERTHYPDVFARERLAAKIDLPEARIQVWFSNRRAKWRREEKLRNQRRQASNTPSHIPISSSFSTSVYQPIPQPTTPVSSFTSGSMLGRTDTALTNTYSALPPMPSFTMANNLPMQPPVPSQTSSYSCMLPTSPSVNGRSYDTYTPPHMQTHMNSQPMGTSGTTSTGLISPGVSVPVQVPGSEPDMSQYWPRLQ
Hypoxia-inducible factor 1-alpha (Homo sapiens), sequence (Q16665 whole entry, looked up): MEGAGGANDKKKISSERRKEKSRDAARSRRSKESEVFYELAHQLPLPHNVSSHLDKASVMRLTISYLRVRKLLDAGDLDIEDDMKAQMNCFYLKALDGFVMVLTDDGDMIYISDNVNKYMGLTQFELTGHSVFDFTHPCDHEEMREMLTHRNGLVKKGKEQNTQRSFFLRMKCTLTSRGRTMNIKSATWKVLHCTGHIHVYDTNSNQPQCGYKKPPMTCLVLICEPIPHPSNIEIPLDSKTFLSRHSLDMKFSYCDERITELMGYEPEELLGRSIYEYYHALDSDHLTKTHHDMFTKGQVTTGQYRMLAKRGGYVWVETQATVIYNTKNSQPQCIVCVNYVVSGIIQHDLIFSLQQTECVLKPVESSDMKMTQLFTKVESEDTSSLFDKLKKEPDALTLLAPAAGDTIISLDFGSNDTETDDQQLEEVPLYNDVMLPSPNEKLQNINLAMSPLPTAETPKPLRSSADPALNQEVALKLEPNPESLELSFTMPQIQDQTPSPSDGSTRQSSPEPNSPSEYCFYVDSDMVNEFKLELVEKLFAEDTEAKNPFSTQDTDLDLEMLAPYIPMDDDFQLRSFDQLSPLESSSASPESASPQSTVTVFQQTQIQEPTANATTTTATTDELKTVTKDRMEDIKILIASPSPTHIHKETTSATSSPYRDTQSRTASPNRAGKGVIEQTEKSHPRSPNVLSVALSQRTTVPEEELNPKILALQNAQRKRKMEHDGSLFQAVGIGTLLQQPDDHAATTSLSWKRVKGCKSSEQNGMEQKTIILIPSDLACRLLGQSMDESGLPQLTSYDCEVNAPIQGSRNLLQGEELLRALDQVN
Transcription factor Sp1 (Homo sapiens), sequence (P08047 whole entry, looked up): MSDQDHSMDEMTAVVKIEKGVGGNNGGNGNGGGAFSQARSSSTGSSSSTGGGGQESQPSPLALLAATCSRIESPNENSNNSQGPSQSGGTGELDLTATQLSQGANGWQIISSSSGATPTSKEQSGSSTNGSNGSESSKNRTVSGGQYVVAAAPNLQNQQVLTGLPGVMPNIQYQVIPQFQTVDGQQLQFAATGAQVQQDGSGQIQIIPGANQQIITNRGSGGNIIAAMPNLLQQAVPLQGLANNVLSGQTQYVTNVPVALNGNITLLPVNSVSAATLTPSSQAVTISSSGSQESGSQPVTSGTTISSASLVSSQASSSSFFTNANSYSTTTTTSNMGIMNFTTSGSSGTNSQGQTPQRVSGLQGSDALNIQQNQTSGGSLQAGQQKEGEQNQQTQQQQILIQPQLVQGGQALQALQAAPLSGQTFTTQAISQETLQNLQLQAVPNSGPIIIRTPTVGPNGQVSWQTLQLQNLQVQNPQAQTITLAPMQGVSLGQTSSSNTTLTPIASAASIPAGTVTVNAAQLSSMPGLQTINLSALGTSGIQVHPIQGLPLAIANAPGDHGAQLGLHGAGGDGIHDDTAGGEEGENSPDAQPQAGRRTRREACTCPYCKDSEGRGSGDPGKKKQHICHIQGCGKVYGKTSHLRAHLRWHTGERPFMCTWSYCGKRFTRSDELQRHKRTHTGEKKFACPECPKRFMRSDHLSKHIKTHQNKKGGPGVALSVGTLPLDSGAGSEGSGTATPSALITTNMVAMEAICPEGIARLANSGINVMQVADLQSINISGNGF
Heat shock factor protein 1 (Homo sapiens), sequence (Q00613 whole entry, looked up, the tested form may be a part): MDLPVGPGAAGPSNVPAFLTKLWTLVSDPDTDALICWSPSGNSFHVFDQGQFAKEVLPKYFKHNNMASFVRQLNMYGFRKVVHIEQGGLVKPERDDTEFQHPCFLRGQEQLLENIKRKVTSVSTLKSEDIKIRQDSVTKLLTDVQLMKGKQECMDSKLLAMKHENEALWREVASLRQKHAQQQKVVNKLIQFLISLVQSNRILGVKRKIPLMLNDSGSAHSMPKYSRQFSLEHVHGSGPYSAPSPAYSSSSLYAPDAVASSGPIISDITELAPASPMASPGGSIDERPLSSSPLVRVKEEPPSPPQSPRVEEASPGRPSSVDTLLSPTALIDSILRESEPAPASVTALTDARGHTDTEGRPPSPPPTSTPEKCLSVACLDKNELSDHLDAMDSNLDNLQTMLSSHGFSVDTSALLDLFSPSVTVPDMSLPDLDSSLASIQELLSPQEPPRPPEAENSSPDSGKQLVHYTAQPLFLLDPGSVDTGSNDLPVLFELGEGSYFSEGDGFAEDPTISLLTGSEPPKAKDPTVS
Hepatocyte nuclear factor 6 (Homo sapiens), sequence (Q9UBC0 whole entry, looked up, the tested form may be a part): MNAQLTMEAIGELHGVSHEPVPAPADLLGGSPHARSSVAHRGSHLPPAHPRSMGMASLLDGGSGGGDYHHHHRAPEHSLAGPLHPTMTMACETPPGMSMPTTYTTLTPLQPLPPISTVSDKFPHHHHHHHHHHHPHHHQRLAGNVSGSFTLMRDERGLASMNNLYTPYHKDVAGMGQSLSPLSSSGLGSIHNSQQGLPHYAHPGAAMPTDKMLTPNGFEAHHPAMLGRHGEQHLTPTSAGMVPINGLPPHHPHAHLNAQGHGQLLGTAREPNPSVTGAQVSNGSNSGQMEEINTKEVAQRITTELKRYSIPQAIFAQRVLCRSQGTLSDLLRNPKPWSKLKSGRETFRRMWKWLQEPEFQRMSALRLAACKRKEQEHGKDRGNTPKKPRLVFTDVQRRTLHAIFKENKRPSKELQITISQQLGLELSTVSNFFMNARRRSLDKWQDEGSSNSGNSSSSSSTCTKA

C#CC(C)(C)NC(=O)c1cc(Cl)cc(Cl)c1
active: [7] 50 µM | [8] 50 µM | [9] 7.44 µM | [13] 50 µM
not listed: [17] | [18] | [19]
inactive: all other assays above

CCOP(=S)(Oc1cnc(C(C)(C)C)nc1)OC(C)C (stereo not given)
active: [7] 65.3 µM | [8] 21.2 µM | [9] 1.84 µM | [10] 13.1 µM | [13] 23.2 µM
not listed: [6] | [12] | [18] | [19]
inactive: all other assays above

CON=C(C(=O)OC)c1ccccc1CON=C(C)c1cccc(C(F)(F)F)c1
active: [2] 12.6 µM | [7] 68.9 µM | [9] 32.1 µM
not listed: [1] | [6]
inactive: all other assays above

CCOP(=S)(OCC)OC(Cl)C(Cl)(Cl)Cl (stereo not given)
active: [7] 32.9 µM | [9] 35.6 µM | [13] 38.5 µM
not listed: [6] | [12] | [18]
inactive: all other assays above

COP(=O)(NC(C)=O)SC (stereo not given)
active: [9] 30.5 µM
not listed: [6] | [18]
inactive: all other assays above

CCOP(=S)(OCC)Oc1cc(C)nc(C(C)C)n1
active: [8] 9.92 µM | [9] 4.15 µM | [17] 26 µM | [13] 21.7 µM
not listed: [6] | [18] | [19]
inactive: all other assays above

CC[C@H](C)[C@H]1O[C@]2(C=C[C@@H]1C)C[C@@H]1C[C@@H](C/C=C(\C)[C@@H](O[C@H]3C[C@H](OC)[C@@H](O[C@H]4C[C@H](OC)[C@@H](NC)[C@H](C)O4)[C@H](C)O3)[C@@H](C)/C=C/C=C3\CO[C@@H]4[C@H](O)C(C)=C[C@@H](C(=O)O1)[C@]34O)O2
not listed: [1] | [6] | [12] | [17] | [18] | [19]
inactive: all other assays above
